Columns and labels:
Assay in all cases: PBM binding z-score (relative to random genomic background probes); higher = stronger binding; sequences stand for … in GC…GCGATTGACAGCGTAGAATGAAGG
[1] = system: FXR:RXRa (NR concentration 270 nM, RXRa partner concentration 90 nM)
Procedure, shortened: (§1)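 On custom Agilent 4×180K arrays, double-stranded probes with 34-nt variable regions carried direct-repeat seeds, single-nucleotide variants, half-site ablations or random human genomic background. Ligand-free nuclear receptor dimers were applied for 1 h, and binding was read with antibodies against each partner (one per run). Binding z-scores come from regression-normalized fluorescence, with the random background probes as reference.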

[2] = system: LXRa:RXRa (NR concentration 270 nM, RXRa partner concentration 90 nM)
Procedure, shortened: as §1

[3] = system: LXRa homodimer (NR concentration 270 nM)
Procedure, shortened: as §1

[4] = system: LXRb:RXRa (NR concentration 270 nM, RXRa partner concentration 90 nM)
Procedure, shortened: as §1

[5] = system: LXRb homodimer (NR concentration 270 nM)
Procedure, shortened: as §1

[6] = system: PPARa:RXRa (NR concentration 270 nM, RXRa partner concentration 90 nM)
Procedure, shortened: as §1

[7] = system: PPARg:RXRa (NR concentration 180 nM, RXRa partner concentration 90 nM)
Procedure, shortened: as §1

[8] = system: PPARg:RXRa 270nM:90nM, anti-RXR (NR concentration 270 nM, RXRa partner concentration 90 nM)
Procedure, shortened: as §1

[9] = system: PPARg:RXRa 30nM:10nM, anti-RXR (NR concentration 30 nM, RXRa partner concentration 10 nM)
Procedure, shortened: as §1

[10] = system: PPARg:RXRa 90nM:30nM, anti-RXR (NR concentration 90 nM, RXRa partner concentration 30 nM)
Procedure, shortened: as §1

[11] = system: PPARg:RXRa DBDmut IVT, anti-RXR (DBD mutation: RXRa K156A/R161A, NR concentration 270 nM, RXRa partner concentration 90 nM)
Procedure, shortened: as §1

[12] = system: PPARg:RXRa IVT, anti-PPARg (NR concentration 270 nM, RXRa partner concentration 90 nM)
Procedure, shortened: as §1

[13] = system: PPARg DBDmut IVT, anti-PPARg (DBD mutation: PPARg1 K132A/R137A, NR concentration 270 nM)
Procedure, shortened: as §1

[14] = system: PPARg homodimer (NR concentration 180 nM)
Procedure, shortened: as §1

[15] = system: PXR:RXRa (NR concentration 270 nM, RXRa partner concentration 90 nM)
Procedure, shortened: as §1

[16] = system: PXR homodimer (NR concentration 270 nM)
Procedure, shortened: as §1

[17] = system: RARa:RXR (NR concentration 270 nM, RXRa partner concentration 90 nM)
Procedure, shortened: as §1

[18] = system: RARa homodimer (NR concentration 270 nM)
Procedure, shortened: as §1

[19] = system: RARb:RXRa (NR concentration 270 nM, RXRa partner concentration 90 nM)
Procedure, shortened: as §1

| Sequence | PBM binding z-score [1] | PBM binding z-score [2] | PBM binding z-score [3] | PBM binding z-score [4] | PBM binding z-score [5] | PBM binding z-score [6] | PBM binding z-score [7] | PBM binding z-score [8] | PBM binding z-score [9] | PBM binding z-score [10] | PBM binding z-score [11] | PBM binding z-score [12] | PBM binding z-score [13] | PBM binding z-score [14] | PBM binding z-score [15] | PBM binding z-score [16] | PBM binding z-score [17] | PBM binding z-score [18] | PBM binding z-score [19] |
| --- | --- | --- | --- | --- | --- | --- | --- | --- | --- | --- | --- | --- | --- | --- | --- | --- | --- | --- | --- |
| ATATGTACGTTAGGGTCATTCAGAAAGTAGGGAA | 4.38 | 3.61 | 0.485 | 3.96 | 1.15 | 4.77 | 2.68 | 2.97 | 1.27 | 2.07 | 0.518 | 2.04 | 1.66 | 2.39 | 4.47 | 1.32 | 4.93 | 1.08 | 3.1 |
| ATATGTAGGTTAGGGTCATTCAGAAAGTAGGGAA | 5.09 | 4.43 | 1.52 | 4.66 | 1.62 | 5.61 | 7.97 | 6.68 | 4.41 | 6.43 | 6.61 | 6.95 | 3.49 | 3.86 | 4.66 | 2.12 | 5.52 | 2.73 | 3.34 |
| CGAACTAGGTCAAAGGACAGTGAGAGGCGACGTA | 4.2 | 2.38 | -0.449 | 1.41 | -0.441 | 5.65 | 10.3 | 8.86 | 8 | 9.29 | 7.99 | 8.52 | 1.52 | 1.96 | 0.82 | -0.246 | 2.11 | 0.479 | 3.81 |
| ATATGTAGGTTAGGGACATTCAGAAAGTAGGGAA | 0.703 | 0.638 | 0.29 | 0.442 | 0.526 | 2.39 | 3.98 | 2.82 | 1.2 | 2.33 | 6.18 | 5.89 | 1.59 | 0.688 | 0.115 | 0.777 | 0.618 | 1.69 | 1.04 |
| CGAACTTGGTCAAAGGACAGTGAAAGGCGACGTA | -0.082 | -0.109 | -0.799 | -0.227 | -0.688 | 1.25 | 3.15 | 4.34 | 2.21 | 4.07 | 0.58 | 1.75 | -0.436 | 0.499 | -0.152 | -0.326 | 0.232 | -0.498 | 1.83 |
| ATATGTAGGTTAAGGTCATTCAGAAAGTAGGGAA | 5.54 | 5.3 | 3.85 | 4.59 | 1.75 | 5.54 | 8.49 | 6.99 | 5.28 | 7.39 | 7.09 | 7.46 | 2.29 | 3.37 | 4.99 | 3.21 | 4.73 | 2.27 | 4.35 |
| CGAACTAGGTAAAAGGACAGTGAAAGGCGACGTA | -0.23 | -0.378 | -0.301 | -0.371 | -0.583 | 3.16 | 5.26 | 6.57 | 5.66 | 7.51 | 5.32 | 4.9 | 0.0504 | 0.371 | -0.425 | -0.442 | -0.202 | -0.518 | 1.09 |
| AAATGTAGGTTAGGGTCATTCAGAAAGTAGGGAA | 5.35 | 4.2 | 1.68 | 4.67 | 1.5 | 5.81 | 8.25 | 6.63 | 5.16 | 6.92 | 7.33 | 7.35 | 1.95 | 3.74 | 4.47 | 2.29 | 4.78 | 1.99 | 3.64 |
| CTAACTAGGTCACCAGGACAGTGAAGAGGTTGGA | 4.07 | 2.77 | 0.482 | 1.74 | 0.0977 | 5.34 | 9.24 | 7.69 | 5.34 | 7.49 | 8.89 | 9.08 | -0.261 | 1.88 | 1.42 | 0.375 | 2.8 | 0.69 | 4.28 |
| CGAACTAGGTCACCAAGACAGTGAAGAGGTTGGA | 3.75 | 1.93 | -0.0683 | 1.32 | -0.272 | 5.11 | 8.16 | 6.46 | 4.53 | 6.57 | 7.83 | 8.54 | 0.905 | 1.16 | 1.14 | -0.2 | 1.99 | 0.703 | 4.07 |
| CGAACTAGGTCACCAGGACAGAGAAGAGGTTGGA | 4.19 | 2.59 | 0.117 | 1.71 | -0.205 | 5.15 | 8.52 | 7.02 | 4.71 | 6.65 | 8.29 | 8.26 | 0.828 | 2.46 | 1.55 | 0.0837 | 2.56 | 0.391 | 4.22 |
| CGAACTAGGTCACTAGGACAGTGAAGAGGTTGGA | 2.63 | 1.57 | -0.199 | 0.869 | -0.496 | 4.78 | 8.29 | 6.68 | 3.9 | 6.28 | 7.81 | 8.81 | 2.32 | 1.48 | 0.625 | 0.00587 | 1.68 | 0.195 | 3.62 |
| CGAACTAGGTCAAAGCACAGTGAAAGGCGACGTA | 3.1 | 2.6 | -0.247 | 1.56 | -0.247 | 5.18 | 8.01 | 6.88 | 5.18 | 7.17 | 7.81 | 8.43 | 5.29 | 3.43 | 1.01 | -0.325 | 1.71 | 0.149 | 3.8 |

— the supplement of paper PMC6555819
